Binding signal data for two sequences are collected here from publication PMC7862700, “An all-to-all approach to the identification of sequence-specific readers for epigenetic DNA modifications on cytosine”.

Holding throughout (test): DAPPL (digital affinity profiling via proximity ligation, sequencing); 10 mM Tris-HCl pH 7.5, 50 mM NaCl, 1 mM DTT, 4% glycerol, room temperature, 30 min; GST-TFs on glutathione beads, 16-mer random dsDNA library, 0.1% formaldehyde crosslink after washing; high values mean tight binding
Common to all, as to details: protein: recombinant; tags: N-terminal GST; dsDNA, one strand shown

The target of one assay is T1, ELK1 (Homo sapiens, UniProt P19419 1-428).
T1 sequence: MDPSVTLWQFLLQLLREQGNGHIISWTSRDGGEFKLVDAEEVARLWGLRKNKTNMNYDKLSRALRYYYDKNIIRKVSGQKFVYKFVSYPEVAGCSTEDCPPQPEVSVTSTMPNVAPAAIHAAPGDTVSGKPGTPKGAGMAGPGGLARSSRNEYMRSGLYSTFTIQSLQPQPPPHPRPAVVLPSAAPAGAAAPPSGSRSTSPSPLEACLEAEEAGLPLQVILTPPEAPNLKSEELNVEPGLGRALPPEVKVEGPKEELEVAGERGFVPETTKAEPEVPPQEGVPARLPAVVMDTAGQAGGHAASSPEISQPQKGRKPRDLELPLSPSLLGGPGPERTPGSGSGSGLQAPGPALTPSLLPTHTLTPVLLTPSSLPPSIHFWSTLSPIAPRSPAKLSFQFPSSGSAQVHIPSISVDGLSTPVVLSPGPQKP
The procedure, abridged:
(§1)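 Each value of binding signal is a hexamer's read frequency for a factor divided by the same hexamer's frequency in the tag-only sample. Barcoded, bead-captured GST fusions of human transcription factors made in yeast were pooled with that sample and incubated with 200 nmole of a random double-stranded 16-mer DNA library in Tris/NaCl/DTT/glycerol buffer at room temperature for 30 min. Washing, 0.1% formaldehyde crosslinking, proximity ligation, PCR and Illumina NextSeq500 sequencing followed.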

The next assay deals with T2, GABPA (Homo sapiens, UniProt Q06546 1-454).
T2 sequence: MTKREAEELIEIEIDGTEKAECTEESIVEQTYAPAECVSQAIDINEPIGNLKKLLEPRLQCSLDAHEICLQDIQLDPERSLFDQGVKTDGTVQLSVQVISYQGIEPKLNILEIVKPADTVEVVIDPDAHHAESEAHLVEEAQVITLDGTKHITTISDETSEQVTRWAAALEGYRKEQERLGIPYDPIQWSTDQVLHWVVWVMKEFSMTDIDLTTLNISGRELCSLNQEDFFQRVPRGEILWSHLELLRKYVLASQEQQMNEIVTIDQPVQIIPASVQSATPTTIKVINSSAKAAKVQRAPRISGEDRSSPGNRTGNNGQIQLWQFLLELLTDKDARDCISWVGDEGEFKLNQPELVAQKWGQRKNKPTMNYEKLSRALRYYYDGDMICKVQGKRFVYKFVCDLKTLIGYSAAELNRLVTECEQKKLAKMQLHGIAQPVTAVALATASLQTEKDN
The procedure, abridged: as §1

The next assay has as its target T3, ERG (Homo sapiens, UniProt P11308 1-479).
T3 sequence: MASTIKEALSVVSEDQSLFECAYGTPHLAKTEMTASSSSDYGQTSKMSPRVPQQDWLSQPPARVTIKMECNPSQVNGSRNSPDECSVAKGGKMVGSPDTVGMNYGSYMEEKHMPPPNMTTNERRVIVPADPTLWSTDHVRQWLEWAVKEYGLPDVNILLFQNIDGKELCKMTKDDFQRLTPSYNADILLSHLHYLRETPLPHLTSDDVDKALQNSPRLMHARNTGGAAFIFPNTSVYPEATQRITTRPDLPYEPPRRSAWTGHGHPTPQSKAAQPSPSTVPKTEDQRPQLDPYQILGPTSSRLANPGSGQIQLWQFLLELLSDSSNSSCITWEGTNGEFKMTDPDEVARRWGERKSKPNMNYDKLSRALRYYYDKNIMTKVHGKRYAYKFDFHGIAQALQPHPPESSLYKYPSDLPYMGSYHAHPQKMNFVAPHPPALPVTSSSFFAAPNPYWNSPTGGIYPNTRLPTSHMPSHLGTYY
In short, it runs like this:
as §1

The target in the next assay is ELF1 (Homo sapiens, UniProt P32519 1-619). In short, it runs like this:
as §1

The target in another assay is T4, EHF (Homo sapiens, UniProt Q9NZC4 1-300).
T4 sequence: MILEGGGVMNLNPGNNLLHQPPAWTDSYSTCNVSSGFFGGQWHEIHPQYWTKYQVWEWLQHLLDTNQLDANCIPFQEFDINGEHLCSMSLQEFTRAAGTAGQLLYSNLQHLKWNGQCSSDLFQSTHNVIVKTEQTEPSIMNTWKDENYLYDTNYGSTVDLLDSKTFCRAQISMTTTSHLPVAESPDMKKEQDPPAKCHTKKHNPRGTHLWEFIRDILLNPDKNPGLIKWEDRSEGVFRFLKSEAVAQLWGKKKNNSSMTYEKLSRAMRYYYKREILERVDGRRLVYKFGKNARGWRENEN
The procedure, abridged: as §1

The target in a further assay is SPIB (Homo sapiens, UniProt Q01892 1-262). In short, it runs like this: as §1
The next assay deals with ETV5 (Homo sapiens, UniProt P41161 1-510). In short, it runs like this:
as §1

For the next assay, the target named is T5, SPIC (Homo sapiens, UniProt Q8N5J4 1-248).
T5 sequence: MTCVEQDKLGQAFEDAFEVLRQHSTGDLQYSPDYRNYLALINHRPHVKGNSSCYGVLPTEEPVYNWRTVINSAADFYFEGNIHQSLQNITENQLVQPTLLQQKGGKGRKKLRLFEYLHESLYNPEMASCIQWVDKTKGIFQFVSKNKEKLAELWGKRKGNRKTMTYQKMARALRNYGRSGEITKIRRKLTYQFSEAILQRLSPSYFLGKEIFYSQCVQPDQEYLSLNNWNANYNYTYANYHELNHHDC
In short, it runs like this:
as §1

The next assay has as its target ELF4 (Homo sapiens, UniProt Q99607 1-663). In short, it runs like this:
as §1

A further assay has as its target T6, ELK4 (Homo sapiens, UniProt P28324-2 1-405).
T6 sequence: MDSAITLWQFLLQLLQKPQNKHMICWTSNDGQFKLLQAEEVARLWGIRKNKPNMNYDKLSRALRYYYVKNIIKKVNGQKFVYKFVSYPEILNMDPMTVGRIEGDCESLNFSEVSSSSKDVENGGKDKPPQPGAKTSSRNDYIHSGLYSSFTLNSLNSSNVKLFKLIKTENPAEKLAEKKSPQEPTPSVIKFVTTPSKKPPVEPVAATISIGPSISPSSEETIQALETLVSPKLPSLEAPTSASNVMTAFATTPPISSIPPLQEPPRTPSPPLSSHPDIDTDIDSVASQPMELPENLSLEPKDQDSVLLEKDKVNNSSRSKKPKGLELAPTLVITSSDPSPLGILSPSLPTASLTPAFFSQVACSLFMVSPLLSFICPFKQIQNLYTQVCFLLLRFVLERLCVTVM
The procedure, abridged:
as §1

The next assay has as its target T7, ELF3 (Homo sapiens, UniProt P78545 1-371).
T7 sequence: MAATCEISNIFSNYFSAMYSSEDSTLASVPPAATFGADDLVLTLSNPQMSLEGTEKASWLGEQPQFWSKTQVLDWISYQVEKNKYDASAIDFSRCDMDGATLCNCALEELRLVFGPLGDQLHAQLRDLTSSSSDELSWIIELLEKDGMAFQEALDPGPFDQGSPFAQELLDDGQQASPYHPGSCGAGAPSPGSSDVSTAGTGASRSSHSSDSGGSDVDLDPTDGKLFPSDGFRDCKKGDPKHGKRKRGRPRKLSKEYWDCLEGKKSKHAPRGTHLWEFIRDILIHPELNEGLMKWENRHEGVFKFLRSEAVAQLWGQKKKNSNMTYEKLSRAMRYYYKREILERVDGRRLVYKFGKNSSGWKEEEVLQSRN
The procedure, abridged: as §1

The target of another assay is ETV1 (Homo sapiens, UniProt P50549 1-477). The procedure, abridged:
as §1

The target of another assay is T8, ERF (Homo sapiens, UniProt P50548 1-548).
T8 sequence: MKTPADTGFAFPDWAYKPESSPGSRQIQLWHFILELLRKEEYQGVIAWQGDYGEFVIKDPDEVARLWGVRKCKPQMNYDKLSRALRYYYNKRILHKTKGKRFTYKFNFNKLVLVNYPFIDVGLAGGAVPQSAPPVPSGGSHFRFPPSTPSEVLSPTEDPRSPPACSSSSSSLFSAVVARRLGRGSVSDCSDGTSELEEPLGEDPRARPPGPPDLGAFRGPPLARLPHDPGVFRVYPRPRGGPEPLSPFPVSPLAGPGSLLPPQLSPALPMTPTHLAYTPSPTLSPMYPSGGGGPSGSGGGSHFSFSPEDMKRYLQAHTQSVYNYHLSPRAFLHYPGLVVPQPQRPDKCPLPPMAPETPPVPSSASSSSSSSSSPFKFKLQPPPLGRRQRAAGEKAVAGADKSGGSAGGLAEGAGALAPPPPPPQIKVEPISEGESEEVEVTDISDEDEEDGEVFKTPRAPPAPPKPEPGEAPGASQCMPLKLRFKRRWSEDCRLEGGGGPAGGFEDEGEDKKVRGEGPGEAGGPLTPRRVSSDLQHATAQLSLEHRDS
The procedure, abridged:
as §1

Another assay has as its target T9, ETV3L (Homo sapiens, UniProt Q6ZN32 1-361).
T9 sequence: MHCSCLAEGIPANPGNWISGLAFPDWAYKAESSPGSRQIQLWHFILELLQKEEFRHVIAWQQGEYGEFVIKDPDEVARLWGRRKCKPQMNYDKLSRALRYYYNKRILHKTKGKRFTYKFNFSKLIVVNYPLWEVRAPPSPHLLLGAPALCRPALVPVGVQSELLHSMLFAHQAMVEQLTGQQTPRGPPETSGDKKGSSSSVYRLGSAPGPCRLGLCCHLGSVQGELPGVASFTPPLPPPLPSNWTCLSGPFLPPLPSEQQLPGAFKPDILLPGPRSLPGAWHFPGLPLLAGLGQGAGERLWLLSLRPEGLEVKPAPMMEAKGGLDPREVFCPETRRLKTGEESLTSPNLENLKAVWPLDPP
In short, it runs like this: as §1

For a further assay, the target named is T10, SPDEF (Homo sapiens, UniProt O95238 1-335).
T10 sequence: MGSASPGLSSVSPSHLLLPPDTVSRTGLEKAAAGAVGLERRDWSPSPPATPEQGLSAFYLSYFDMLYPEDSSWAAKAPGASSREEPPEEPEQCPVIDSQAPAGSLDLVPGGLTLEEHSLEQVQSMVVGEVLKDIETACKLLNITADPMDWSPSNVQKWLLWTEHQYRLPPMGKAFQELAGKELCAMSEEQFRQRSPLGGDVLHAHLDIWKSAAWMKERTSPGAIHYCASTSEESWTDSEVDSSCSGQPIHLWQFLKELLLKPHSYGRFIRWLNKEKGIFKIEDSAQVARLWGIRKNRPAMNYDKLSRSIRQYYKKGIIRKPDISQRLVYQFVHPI
The procedure, abridged:
as §1

The next assay deals with T11, ETV3 (Homo sapiens, UniProt P41162-2 1-143).
T11 sequence: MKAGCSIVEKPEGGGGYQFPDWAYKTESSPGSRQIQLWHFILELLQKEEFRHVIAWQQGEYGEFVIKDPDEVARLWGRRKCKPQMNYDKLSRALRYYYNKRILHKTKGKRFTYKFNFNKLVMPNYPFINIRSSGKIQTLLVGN
The procedure, abridged: as §1

Another assay deals with ETV6 (Homo sapiens, UniProt P41212 1-452). The procedure, abridged:
as §1

Another assay addresses SPI1 (Homo sapiens, UniProt P17947 1-270). In short, it runs like this: as §1
Another assay deals with T12, ETS2 (Homo sapiens, UniProt P15036 1-469).
T12 sequence: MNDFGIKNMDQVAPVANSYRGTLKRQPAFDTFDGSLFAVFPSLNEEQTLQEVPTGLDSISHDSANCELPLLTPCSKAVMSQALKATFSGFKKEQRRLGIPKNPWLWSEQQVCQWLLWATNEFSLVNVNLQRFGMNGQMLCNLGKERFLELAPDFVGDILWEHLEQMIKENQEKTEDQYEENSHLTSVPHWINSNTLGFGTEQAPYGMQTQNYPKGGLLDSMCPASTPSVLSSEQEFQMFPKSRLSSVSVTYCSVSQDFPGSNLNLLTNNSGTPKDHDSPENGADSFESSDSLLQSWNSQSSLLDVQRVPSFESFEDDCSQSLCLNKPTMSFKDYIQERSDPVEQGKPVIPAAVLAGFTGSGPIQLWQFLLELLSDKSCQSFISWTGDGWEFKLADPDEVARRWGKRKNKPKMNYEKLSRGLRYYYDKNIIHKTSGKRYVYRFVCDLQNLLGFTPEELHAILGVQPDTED
In short, it runs like this: as §1

Chain of ELF1 (P32519 whole entry): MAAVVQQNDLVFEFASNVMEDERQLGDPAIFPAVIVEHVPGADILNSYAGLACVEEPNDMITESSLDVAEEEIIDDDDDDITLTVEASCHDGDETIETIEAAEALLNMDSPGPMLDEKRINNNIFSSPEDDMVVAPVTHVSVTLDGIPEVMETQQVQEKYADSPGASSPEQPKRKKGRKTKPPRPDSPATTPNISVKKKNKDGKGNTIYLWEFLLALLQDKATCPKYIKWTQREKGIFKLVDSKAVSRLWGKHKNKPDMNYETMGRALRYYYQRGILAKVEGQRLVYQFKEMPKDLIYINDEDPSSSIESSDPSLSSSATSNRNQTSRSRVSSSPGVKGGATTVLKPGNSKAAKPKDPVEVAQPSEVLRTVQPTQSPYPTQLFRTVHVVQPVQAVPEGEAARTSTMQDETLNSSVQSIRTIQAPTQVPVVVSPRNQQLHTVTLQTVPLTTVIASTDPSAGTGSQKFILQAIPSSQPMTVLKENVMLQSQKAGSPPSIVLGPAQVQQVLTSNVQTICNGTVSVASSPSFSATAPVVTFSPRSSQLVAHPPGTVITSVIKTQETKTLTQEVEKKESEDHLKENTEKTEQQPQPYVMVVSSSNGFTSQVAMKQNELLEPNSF
Chain of ELF4 (Q99607 whole entry): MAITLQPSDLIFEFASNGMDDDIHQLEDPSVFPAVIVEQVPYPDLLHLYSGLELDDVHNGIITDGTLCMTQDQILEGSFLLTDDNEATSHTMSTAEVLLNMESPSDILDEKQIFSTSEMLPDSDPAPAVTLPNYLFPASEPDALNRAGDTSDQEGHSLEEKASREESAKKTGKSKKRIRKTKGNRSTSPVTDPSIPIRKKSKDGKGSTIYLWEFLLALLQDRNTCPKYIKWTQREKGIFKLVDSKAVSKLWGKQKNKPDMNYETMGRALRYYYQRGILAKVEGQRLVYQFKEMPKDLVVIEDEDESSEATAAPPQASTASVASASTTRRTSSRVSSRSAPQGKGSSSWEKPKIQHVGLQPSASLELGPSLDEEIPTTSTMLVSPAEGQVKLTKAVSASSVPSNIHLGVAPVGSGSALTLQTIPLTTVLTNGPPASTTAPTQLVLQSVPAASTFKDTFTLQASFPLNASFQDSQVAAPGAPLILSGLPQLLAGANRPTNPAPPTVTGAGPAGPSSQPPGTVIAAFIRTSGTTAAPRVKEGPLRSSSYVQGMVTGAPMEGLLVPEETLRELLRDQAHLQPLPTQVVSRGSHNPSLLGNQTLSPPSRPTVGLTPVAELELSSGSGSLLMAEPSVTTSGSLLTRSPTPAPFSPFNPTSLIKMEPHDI
Chain of ETV5 (P41161 whole entry): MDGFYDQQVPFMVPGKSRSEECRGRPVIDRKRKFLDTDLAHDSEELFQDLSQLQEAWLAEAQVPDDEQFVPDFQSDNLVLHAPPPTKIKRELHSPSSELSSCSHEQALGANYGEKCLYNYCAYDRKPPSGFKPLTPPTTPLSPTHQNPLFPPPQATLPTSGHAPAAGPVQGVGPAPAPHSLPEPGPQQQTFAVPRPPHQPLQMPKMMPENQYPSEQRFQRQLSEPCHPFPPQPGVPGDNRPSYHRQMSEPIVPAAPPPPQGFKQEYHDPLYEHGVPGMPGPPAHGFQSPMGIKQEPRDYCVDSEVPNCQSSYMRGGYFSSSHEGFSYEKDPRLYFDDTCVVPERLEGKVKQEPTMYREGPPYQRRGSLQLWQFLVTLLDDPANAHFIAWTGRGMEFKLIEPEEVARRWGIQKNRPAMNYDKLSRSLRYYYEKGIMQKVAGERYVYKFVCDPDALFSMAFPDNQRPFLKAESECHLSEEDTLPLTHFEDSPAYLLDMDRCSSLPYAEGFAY
Chain of ETV1 (P50549 whole entry): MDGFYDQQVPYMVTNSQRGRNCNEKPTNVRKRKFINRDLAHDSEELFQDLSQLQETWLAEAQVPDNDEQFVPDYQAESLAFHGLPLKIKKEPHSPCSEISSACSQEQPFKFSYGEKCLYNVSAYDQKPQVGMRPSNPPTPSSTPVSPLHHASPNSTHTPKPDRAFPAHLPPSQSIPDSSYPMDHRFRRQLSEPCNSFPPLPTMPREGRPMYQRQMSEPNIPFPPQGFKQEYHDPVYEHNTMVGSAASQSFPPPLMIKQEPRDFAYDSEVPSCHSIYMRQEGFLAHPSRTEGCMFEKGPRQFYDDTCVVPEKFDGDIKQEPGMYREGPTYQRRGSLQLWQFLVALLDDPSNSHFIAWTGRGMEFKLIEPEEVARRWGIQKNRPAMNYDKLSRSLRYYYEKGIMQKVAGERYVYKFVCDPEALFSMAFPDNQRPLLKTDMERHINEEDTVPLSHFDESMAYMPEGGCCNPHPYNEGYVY
Chain of SPIB (Q01892 whole entry): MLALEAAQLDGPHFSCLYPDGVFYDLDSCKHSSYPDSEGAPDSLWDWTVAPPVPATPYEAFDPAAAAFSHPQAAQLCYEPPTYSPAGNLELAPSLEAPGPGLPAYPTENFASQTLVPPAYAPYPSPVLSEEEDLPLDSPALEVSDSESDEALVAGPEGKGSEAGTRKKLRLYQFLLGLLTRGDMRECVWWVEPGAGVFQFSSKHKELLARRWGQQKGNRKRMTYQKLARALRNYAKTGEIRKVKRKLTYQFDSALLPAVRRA
Chain of ETV6 (P41212 whole entry): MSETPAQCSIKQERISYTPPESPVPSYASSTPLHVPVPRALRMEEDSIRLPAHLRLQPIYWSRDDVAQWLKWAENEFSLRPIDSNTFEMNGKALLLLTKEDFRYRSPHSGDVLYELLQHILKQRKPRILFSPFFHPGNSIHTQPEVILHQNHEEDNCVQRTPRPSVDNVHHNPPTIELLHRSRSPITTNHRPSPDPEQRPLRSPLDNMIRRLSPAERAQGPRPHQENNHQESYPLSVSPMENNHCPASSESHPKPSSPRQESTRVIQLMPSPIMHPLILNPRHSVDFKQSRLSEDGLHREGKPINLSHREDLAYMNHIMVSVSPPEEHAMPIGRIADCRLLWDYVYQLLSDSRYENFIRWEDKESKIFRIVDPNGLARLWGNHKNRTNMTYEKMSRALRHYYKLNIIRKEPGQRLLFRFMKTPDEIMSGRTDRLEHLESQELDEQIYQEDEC

On to CGCGCC, for which the binding signal with ELK1 is 1.01 fold enrichment (6-mer frequency, TF over GST control); with GABPA, 1.03 fold enrichment (6-mer frequency, TF over GST control); in the assay with ERG, 1.03 fold enrichment (6-mer frequency, TF over GST control); with ELF1, 1.06 fold enrichment (6-mer frequency, TF over GST control); in the assay with EHF it was 1.05 fold enrichment (6-mer frequency, TF over GST control); in the assay with SPIB, 1 fold enrichment (6-mer frequency, TF over GST control). For the same sequence, the binding signal with ETV5 was 1.11 fold enrichment (6-mer frequency, TF over GST control); in the assay with SPIC, 1.23 fold enrichment (6-mer frequency, TF over GST control); with ELF4, 1.05 fold enrichment (6-mer frequency, TF over GST control); with ELK4, 1.15 fold enrichment (6-mer frequency, TF over GST control); in the assay with ELF3, 1.05 fold enrichment (6-mer frequency, TF over GST control); with ETV1 it was 1.14 fold enrichment (6-mer frequency, TF over GST control). Besides, the binding signal with ERF is 1.1 fold enrichment (6-mer frequency, TF over GST control); in the assay with ETV3L it was 1.05 fold enrichment (6-mer frequency, TF over GST control); with SPDEF, 1.03 fold enrichment (6-mer frequency, TF over GST control); in the assay with ETV3 it was 1.09 fold enrichment (6-mer frequency, TF over GST control); with ETV6, 1 fold enrichment (6-mer frequency, TF over GST control).

With GAACTG, the binding signal is 1.06 fold enrichment (6-mer frequency, TF over GST control) in the assay with ERG; 1.02 fold enrichment (6-mer frequency, TF over GST control) in the assay with ELF1; 1.01 fold enrichment (6-mer frequency, TF over GST control) with EHF; 1.2 fold enrichment (6-mer frequency, TF over GST control) in the assay with SPI1; 1.01 fold enrichment (6-mer frequency, TF over GST control) in the assay with SPIB; 1.05 fold enrichment (6-mer frequency, TF over GST control) with ETV5. The binding signal with SPIC is 1.26 fold enrichment (6-mer frequency, TF over GST control); in the assay with ELF4, 1.02 fold enrichment (6-mer frequency, TF over GST control); in the assay with ETV1, 1.05 fold enrichment (6-mer frequency, TF over GST control); in the assay with ETS2 it was 1.02 fold enrichment (6-mer frequency, TF over GST control); with ETV3, 1.09 fold enrichment (6-mer frequency, TF over GST control).
